Source: the supplement of paper PMC10849652
Targets with a hit are over-represented here; the source holds about 7,900 in all. About 0.6% of all pairs of compound and target were hits. Unmarked numbers belong to inactive results.

Experiments:
Test in all cases: log2 fold change, soluble protein after heating vs DMSO (PISA); higher = thermal stabilisation; K562 cells, 10 uM, 30 min; active = over 0.2 and 3.5 SD of the protein, either way, in both replicates (recomputed)
[1] = compound: C[C@@H]1COCCN1C2=NC(=NC(=C2)C3(CC3)S(=O)(=O)C)C4=C5C=CNC5=CC=C4
Procedure, shortened: (§1)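 For each measurement, 10 μM compound was applied for 30 min to K562 cells at 2×10^6 cells/mL. Aliquots were heated for 3 min across 48°C-58°C, pooled, and extracted in PBS with 0.5% NP-40 at 4°C; the supernatant after 21,000xg for 90 min was soluble protein. This was quantified by TMTpro 16plex LC-MS/MS with channel sums equalised, and thermal stability was reported relative to control samples from duplicates, on a log2 fold-change scale.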

[2] = compound: CON(C)C(=O)N1N=C(c2cc(F)ccc2F)S[C@@]1(CCCN)c1ccccc1 [filanesib]
Procedure, shortened: as §1

[3] = compound: COc1cc(Nc2ncc3c(n2)-c2ccc(Cl)cc2C(c2c(F)cccc2OC)=NC3)ccc1C(=O)O [alisertib]
Procedure, shortened: as §1

[4] = compound: COc1cc2ncnc(Nc3ccc(F)c(Cl)c3)c2cc1OCCCN1CCOCC1 [gefitinib]
Procedure, shortened: as §1

[5] = compound: COc1cccc2cc(-c3nc([C@H]4CC[C@H](C(=O)O)CC4)n4ncnc(N)c34)[nH]c12
Procedure, shortened: as §1

[6] = compound: CS(=O)(=O)c1ccc(-c2cnc(N)c(C(=O)Nc3ccccc3)n2)cc1
Procedure, shortened: as §1

[7] = compound: COC1=CC=C(C=C1)CN2C=CC3=C2C=C(C=C3)C(=O)NO
Procedure, shortened: as §1

[8] = compound: C[C@@H](Oc1cc(-c2cnn(C3CCNCC3)c2)cnc1N)c1c(Cl)ccc(F)c1Cl [crizotinib]
Procedure, shortened: as §1

[9] = compound: C[C@H](Nc1ncnc2nc[nH]c12)c1cc2cccc(Cl)c2c(=O)n1-c1ccccc1 [duvelisib]
Procedure, shortened: as §1

[10] = compound: Cc1cc(SCc2sc(-c3ccc(C(F)(F)F)cc3)nc2C)ccc1OCC(=O)O
Procedure, shortened: as §1

[11] = compound: Cc1ccc(-n2nc(C(C)(C)C)cc2NC(=O)Nc2ccc(OCCN3CCOCC3)c3ccccc23)cc1 [doramapimod]
Procedure, shortened: as §1

[12] = compound: Cc1ccc(C(=O)N(CCCN)[C@@H](c2nc3cc(Cl)ccc3c(=O)n2Cc2ccccc2)C(C)C)cc1 [ispinesib]
Procedure, shortened: as §1

[13] = compound: CO[C@H]1C[C@@H]2CC[C@@H](C)[C@@](O)(O2)C(=O)C(=O)N2CCCC[C@H]2C(=O)O[C@H]([C@H](C)C[C@@H]2CC[C@H](n3cnnn3)[C@H](OC)C2)CC(=O)[C@H](C)/C=C(\C)[C@@H](O)[C@@H](OC)C(=O)[C@H](C)C[C@H](C)/C=C/C=C/C=C/1C [zotarolimus]
Procedure, shortened: as §1

[14] = compound: COc1cc(C(=O)O)ccc1NC(=O)[C@@H]1N[C@@H](CC(C)(C)C)[C@](C#N)(c2ccc(Cl)cc2F)[C@H]1c1cccc(Cl)c1F [idasanutlin]
Procedure, shortened: as §1

[15] = compound: COc1cc2nc(-c3cc(F)ccc3O)nc(N[C@@H]3CNC[C@H]3C(C)(C)O)c2cc1OC
Procedure, shortened: as §1

[16] = compound: CS(=O)(=O)CCNCc1ccc(-c2ccc3ncnc(Nc4ccc(OCc5cccc(F)c5)c(Cl)c4)c3c2)o1 [lapatinib]
Procedure, shortened: as §1

[17] = compound: CS(=O)(=O)N1CCN(Cc2cc3nc(-c4cccc5[nH]ncc45)nc(N4CCOCC4)c3s2)CC1 [pictilisib]
Procedure, shortened: as §1

[18] = compound: C[C@H](C1=CC=C(C=C1)C(=O)NC2=C3C=CNC3=NC=C2)N
Procedure, shortened: as §1

[19] = compound: Cc1cc(Nc2cc(CN3CCOCC3)c3nc(C)c(Cc4ccc(Cl)cc4F)n3n2)n[nH]1 [gandotinib]
Procedure, shortened: as §1

[20] = compound: Cc1cc(Nc2cc(N3CCN(C)CC3)nc(Sc3ccc(NC(=O)C4CC4)cc3)n2)n[nH]1 [tozasertib]
Procedure, shortened: as §1

Chain of UniProt Q15906 (Q15906 whole entry, looked up): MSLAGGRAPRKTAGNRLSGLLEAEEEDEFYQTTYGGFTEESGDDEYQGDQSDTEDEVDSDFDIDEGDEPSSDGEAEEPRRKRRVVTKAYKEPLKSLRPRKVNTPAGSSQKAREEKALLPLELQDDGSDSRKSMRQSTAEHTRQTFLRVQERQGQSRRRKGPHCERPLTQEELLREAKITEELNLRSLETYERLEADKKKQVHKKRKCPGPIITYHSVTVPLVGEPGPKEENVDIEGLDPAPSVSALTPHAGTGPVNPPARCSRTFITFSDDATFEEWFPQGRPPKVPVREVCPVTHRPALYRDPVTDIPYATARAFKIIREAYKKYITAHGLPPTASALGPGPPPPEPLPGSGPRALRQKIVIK
Chain of UniProt P36406 (P36406 whole entry, looked up): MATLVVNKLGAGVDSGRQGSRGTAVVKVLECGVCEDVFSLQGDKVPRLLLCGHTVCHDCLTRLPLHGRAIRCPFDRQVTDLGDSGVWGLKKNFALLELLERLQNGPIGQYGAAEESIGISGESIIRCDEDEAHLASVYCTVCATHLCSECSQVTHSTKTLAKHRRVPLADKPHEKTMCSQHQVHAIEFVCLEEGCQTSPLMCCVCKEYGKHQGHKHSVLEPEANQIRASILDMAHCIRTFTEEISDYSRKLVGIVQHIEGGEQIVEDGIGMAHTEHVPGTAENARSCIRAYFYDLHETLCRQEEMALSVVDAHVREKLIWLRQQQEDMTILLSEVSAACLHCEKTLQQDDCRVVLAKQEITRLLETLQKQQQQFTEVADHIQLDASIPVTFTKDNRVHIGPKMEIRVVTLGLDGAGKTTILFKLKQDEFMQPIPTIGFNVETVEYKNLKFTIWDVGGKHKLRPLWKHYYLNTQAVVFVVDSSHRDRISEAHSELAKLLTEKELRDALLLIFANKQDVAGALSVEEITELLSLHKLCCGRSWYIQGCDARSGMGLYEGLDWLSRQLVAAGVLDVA
Chain of UniProt Q5VZI3 (Q5VZI3 whole entry, looked up): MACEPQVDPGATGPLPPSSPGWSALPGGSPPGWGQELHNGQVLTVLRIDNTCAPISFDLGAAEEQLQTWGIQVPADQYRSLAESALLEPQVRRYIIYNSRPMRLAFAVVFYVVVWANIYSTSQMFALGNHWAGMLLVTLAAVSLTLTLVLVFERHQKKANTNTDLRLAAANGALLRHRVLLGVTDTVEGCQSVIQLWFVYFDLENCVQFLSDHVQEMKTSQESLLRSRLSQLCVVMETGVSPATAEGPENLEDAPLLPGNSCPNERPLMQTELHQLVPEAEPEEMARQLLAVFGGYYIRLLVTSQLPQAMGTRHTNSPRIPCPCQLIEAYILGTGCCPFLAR
Chain of UniProt O75691 (O75691 whole entry, looked up): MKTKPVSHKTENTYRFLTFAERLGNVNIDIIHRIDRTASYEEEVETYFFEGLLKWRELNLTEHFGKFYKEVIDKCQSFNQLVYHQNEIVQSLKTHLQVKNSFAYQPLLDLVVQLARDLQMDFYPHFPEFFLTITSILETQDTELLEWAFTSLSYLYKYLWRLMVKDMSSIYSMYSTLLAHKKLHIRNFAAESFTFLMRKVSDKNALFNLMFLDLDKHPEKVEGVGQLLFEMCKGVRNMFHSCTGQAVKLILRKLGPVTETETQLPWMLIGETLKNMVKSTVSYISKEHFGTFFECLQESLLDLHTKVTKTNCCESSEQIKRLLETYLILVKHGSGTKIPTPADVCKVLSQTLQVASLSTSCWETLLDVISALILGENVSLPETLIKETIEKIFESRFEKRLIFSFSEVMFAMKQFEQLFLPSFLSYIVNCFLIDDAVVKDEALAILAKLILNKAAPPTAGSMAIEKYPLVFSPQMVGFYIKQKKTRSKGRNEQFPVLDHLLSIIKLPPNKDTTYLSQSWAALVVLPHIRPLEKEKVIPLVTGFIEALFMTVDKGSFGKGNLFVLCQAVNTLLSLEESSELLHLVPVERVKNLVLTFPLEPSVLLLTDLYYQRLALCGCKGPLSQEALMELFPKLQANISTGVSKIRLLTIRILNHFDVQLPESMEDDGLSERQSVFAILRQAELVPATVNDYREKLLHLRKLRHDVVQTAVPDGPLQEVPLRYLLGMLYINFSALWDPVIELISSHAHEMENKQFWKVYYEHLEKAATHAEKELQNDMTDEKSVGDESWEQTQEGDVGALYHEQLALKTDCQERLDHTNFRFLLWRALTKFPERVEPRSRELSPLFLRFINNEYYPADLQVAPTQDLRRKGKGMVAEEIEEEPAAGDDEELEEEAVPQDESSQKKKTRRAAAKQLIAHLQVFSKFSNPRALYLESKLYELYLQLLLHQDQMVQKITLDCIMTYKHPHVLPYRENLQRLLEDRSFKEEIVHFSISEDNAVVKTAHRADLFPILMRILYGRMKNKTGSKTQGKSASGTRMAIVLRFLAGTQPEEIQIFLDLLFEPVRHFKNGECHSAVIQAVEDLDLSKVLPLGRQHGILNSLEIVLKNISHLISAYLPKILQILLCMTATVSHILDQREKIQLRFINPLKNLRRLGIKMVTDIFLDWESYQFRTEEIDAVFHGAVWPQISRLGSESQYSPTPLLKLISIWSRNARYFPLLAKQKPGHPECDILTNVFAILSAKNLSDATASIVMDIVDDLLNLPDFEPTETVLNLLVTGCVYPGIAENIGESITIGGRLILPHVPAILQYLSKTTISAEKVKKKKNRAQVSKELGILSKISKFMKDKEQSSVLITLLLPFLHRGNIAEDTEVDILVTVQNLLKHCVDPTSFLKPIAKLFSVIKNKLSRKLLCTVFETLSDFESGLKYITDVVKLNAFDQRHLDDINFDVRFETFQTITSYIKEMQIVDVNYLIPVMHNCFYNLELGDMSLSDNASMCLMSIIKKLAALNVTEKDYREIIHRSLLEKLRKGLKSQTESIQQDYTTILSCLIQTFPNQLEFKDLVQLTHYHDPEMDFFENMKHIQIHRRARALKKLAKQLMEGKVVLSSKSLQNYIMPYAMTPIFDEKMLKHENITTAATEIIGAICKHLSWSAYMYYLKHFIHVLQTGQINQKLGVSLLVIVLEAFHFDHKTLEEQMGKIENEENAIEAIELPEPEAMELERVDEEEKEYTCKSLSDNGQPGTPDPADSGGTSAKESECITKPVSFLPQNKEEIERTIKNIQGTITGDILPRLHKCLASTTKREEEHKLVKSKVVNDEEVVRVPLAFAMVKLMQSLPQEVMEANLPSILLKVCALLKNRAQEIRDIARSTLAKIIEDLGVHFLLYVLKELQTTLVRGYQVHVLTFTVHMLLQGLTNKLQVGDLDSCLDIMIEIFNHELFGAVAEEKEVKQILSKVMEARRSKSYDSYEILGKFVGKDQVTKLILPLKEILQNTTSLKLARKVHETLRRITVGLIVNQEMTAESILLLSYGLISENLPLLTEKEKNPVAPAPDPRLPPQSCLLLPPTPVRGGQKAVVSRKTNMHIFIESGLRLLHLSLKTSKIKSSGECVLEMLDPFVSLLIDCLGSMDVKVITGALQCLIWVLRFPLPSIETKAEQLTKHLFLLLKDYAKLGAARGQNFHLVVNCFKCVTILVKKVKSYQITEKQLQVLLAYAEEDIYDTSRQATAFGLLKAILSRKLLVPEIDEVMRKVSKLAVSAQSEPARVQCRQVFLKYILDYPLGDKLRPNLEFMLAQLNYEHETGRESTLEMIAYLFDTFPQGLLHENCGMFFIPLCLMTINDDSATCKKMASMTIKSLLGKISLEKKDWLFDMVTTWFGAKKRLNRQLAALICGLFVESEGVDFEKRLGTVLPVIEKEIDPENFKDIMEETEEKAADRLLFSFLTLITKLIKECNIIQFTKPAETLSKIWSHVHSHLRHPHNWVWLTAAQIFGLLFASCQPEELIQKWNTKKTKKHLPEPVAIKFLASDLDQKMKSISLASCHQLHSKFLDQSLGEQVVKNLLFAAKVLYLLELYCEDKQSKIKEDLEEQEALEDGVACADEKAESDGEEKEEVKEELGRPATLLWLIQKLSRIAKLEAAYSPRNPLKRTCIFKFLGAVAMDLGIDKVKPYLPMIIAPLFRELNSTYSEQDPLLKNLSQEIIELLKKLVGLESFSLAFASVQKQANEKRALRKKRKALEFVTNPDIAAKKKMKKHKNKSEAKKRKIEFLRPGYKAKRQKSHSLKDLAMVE
Chain of UniProt P51668 (P51668 whole entry, looked up): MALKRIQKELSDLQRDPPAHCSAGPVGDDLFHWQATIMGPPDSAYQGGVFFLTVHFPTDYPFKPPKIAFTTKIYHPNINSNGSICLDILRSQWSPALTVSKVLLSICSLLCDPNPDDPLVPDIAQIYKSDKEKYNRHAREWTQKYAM
Chain of UniProt Q16881 (Q16881 whole entry, looked up): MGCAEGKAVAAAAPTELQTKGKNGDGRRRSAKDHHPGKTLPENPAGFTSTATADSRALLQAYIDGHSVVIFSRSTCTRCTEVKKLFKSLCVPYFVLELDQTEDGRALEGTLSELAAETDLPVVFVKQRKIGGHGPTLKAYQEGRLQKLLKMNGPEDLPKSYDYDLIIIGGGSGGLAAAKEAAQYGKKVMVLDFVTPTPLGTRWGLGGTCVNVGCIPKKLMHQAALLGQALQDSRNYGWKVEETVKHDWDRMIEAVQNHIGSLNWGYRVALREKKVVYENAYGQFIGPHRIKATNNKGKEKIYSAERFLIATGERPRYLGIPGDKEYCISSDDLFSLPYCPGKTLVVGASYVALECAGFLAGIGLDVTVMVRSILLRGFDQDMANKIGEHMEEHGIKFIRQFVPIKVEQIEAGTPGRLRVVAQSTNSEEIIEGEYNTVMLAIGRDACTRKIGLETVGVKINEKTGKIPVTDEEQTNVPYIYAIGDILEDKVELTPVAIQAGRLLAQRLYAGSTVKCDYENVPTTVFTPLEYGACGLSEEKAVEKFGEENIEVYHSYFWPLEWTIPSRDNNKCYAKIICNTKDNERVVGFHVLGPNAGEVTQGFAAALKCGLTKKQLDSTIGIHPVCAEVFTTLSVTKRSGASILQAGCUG
Chain of UniProt P61960 (P61960 whole entry, looked up): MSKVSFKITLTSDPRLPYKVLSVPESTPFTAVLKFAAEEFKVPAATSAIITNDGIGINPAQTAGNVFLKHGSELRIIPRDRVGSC

Row | Target | log2 fold change [1] | log2 fold change [2] | log2 fold change [3] | log2 fold change [4] | log2 fold change [5] | log2 fold change [6] | log2 fold change [7] | log2 fold change [8] | log2 fold change [9] | log2 fold change [10] | log2 fold change [11] | log2 fold change [12] | log2 fold change [13] | log2 fold change [14] | log2 fold change [15] | log2 fold change [16] | log2 fold change [17] | log2 fold change [18] | log2 fold change [19] | log2 fold change [20]
1 | WARS1 (UniProt G3V339) | -0.123 |  |  |  |  |  |  |  |  |  |  |  |  |  |  |  |  |  |  | 
2 | USP48 (UniProt Q86UV5) |  | -0.016 | 0.19 | 0.053 | -0.031 | 0.015 |  |  |  |  |  |  |  |  |  |  |  |  |  | 
3 | XAB2 (UniProt Q9HCS7) | -0.223 |  | -0.12 |  | 0.105 |  | -0.174 | -0.69 (active) | -0.146 | 0.013 | -0.035 | -0.223 |  |  |  |  |  |  |  | 
4 | UBE2D1 (UniProt P51668) |  | -0.003 | 0.094 | -0.012 | 0.002 | 0.062 |  |  | 0.054 | 0.102 |  | 0.056 | -0.006 | -0.083 | 0.137 | -0.063 | 0.021 | -0.004 | 0.047 | -0.048
5 | VDAC1 (UniProt C9JI87) | -0.195 | 0.001 | -0.119 | -0.014 | -0.014 | 0.017 |  |  | 0.09 | -0.281 |  | -0.743 (active) | -0.217 | -0.018 | 0.161 | -0.182 |  | 0.275 |  | 
6 | TMEM8A (UniProt Q9HCN3) |  | 0.188 | -0.153 | -0.038 | 0.085 | 0.425 |  |  | 0.394 | -0.095 |  | -0.065 | -0.093 |  | -0.008 | 0.065 | 0.121 | 0.049 | 0.014 | -0.026
7 | TOM1 (UniProt O60784) | -0.05 | -0.061 | 0.103 |  | 0.094 | -0.04 | 0.078 | -0.054 |  |  | 0.052 |  |  |  |  |  | 0.171 |  | -0.018 | 0.044
8 | TRIM23 (UniProt P36406) |  | -0.031 | -0.078 | 0.012 | 0.039 | 0.143 | 0.019 | 0.152 | 0.008 | 0.001 | -0.043 | 0.115 | 0.036 |  |  |  | 0.204 | -0.122 | 0.128 | -0.135
9 | UFM1 isoform 2 (UniProt P61960) | -0.065 | -0.12 | -0.067 | 0.027 | 0.008 | -0.009 |  |  | -0.004 | 0.063 |  |  | -0.048 | 0 | -0.085 | -0.052 | -0.062 | -0.157 | -0.066 | -0.042
10 | WDR4 isoform 3 (UniProt P57081) | 0.125 | -0.007 |  |  |  | 0.074 |  |  |  |  |  |  |  |  |  |  | 0.359 |  | -0.247 | 
11 | WARS1 (UniProt G3V3P2) |  | 0.087 |  |  |  | -0.07 |  |  |  |  |  |  |  |  |  |  |  |  |  | 
12 | TMEM41A (UniProt Q96HV5) | 0.137 | -0.158 | -0.096 | 0.034 | 0.092 | -0.023 | -0.123 | 0.139 | -0.001 | 0 | 0.025 | 0.065 |  | 0.024 | 0.088 | -0.106 | -0.047 |  | -0.044 | -0.138
13 | ULBP1 (UniProt Q9BZM6) | 0.192 | 0.071 | -0.023 |  | 0.001 | 0.188 |  |  | -0.024 | 0.014 |  | 0.011 | 0.022 | 0.036 | 0.164 | 0.002 |  | 0.156 |  | 0.044
14 | WARS1 (UniProt G3V277) |  | 0.066 | 0.04 | 0.021 | 0.145 | -0.009 | -0.163 | -0.001 |  |  | 0.029 |  |  | 0.127 |  |  | 0.095 |  | -0.218 | -0.206
15 | TRPT1 isoform 4 (UniProt Q86TN4) |  | -0.053 | -0.055 |  | -0.061 | -0.176 | -0.088 | -0.011 |  |  | 0.013 | -0.105 |  | -0.194 |  |  |  |  |  | 
16 | TUBA4A (UniProt C9JJQ8) |  | 0.016 |  |  |  | 0.009 | 0.083 | -0.019 | 0.19 | 0.108 | -0.046 |  | -0.041 |  | 0.052 | 0.018 |  | -0.159 |  | 0.001
17 | U2AF1L5 (UniProt P0DN76) |  |  | -0.517 | -0.048 | -0.238 |  | -0.034 | -0.105 | -0.014 | 0.023 | -0.1 |  |  | -0.051 |  |  |  |  |  | -0.025
18 | TMEM104 (UniProt Q8NE00) | 0.012 |  | -0.012 | 0.061 | 0.164 |  | 0.134 | -0.145 | 0.129 | -0.049 | 0.112 | -0.34 | -0.01 | -0.081 | 0.016 | -0.156 | -0.341 | 0.009 | -0.087 | 
19 | UBXN8 (UniProt O00124) | -0.094 | 0.069 |  |  |  | 0.054 |  |  | 0.234 | -0.101 |  | -0.193 | -0.028 | -0.116 | -0.035 | 0.023 | -0.002 | 0.161 | 0.026 | -0.077
20 | TMEM268 isoform 3 (UniProt Q5VZI3) | -0.308 | -0.064 | 0.014 | -0.079 | 0.001 | -0.146 |  |  | 0.371 | -0.063 |  | -0.227 | 0.104 | -0.135 | -0.25 | 0.09 | -0.088 | -0.078 | 0.124 | -0.073
21 | WDR46, A0A0G2JJL1 | -0.581 | 0.533 | -0.167 | 0.039 | -0.207 | -0.119 | -0.108 | 0.086 | -0.157 | -0.125 | 0.236 |  |  |  | -0.134 | 0.154 |  |  |  | 0.198
22 | UBE2J2 isoform 3 (UniProt Q8N2K1) | -0.076 | 0.146 |  |  |  | 0.252 |  |  | 0.101 | -0.01 |  |  | -0.031 | 0.092 | 0.134 | -0.07 | -0.145 | -0.365 | 0.028 | -0.094
23 | UTP20 (UniProt O75691) | -0.379 |  |  |  |  |  |  |  |  |  |  |  |  |  | -0.087 | 0.076 |  |  |  | 0.021
24 | WARS1 (UniProt G3V5U1) | -0.282 | 0.025 | 0.391 |  | -0.105 | 0.092 | -0.557 | 0.09 |  |  | -0.299 |  |  |  |  |  |  |  |  | 
25 | TMEM219 (UniProt Q86XT9) | -0.036 | -0.065 |  | -0.029 |  | 0.049 |  |  | -0.163 | -0.241 |  |  | -0.181 | -0.017 | -0.011 | 0.058 | -0.277 | 0.114 | 0.034 | -0.055
26 | TXNRD1 isoform 7 (UniProt Q16881) | -0.026 | -0.034 |  |  |  | 0.075 |  |  | -0.049 | -0.015 |  |  |  |  | 0.242 | -0.07 | 0.037 |  | 0.125 | 
27 | TTC26 |  |  |  |  |  |  |  |  |  |  |  | 0.105 |  |  |  |  |  |  |  | -0.11
28 | WDR75 (UniProt Q8IWA0) | -0.03 |  | -0.054 | 0.198 | -0.078 |  | -0.071 | -0.07 | -0.082 | 0.112 | 0.145 | -0.219 | -0.078 | 0.177 | -0.04 | -0.011 |  | 0.185 |  | -0.2
29 | VPS72 isoform 2 (UniProt Q15906) | 0.093 | 0.084 | -0.066 | 0.033 | -0.094 | -0.041 |  |  | -0.021 | -0.021 |  | 0.218 | -0.008 | 0.062 | -0.047 | 0.012 |  | 0.196 |  | 0.007
30 | WARS1 (UniProt G3V227) | -0.024 |  |  |  |  |  |  |  | -0.011 | -0.015 |  |  | 0.086 | -0.047 |  |  |  | 0.147 |  | -0.016
